Where “and” joins values, the source holds several entries; their conditions need not be identical. Identical values can stand only once. The whole screen tested about 16,000 compounds, of which about 4,000 (25%) were called active. Roughly 26% stayed inconclusive and do not appear here. Not all results are given here. Unmarked numbers belong to inactive results. Calls follow the shape of the dose curve; as a rule, active = well fitted curve in the direction sought with a large enough effect; inconclusive = small, poorly fitted or top-dose-only effect, or effect the other way; inactive = no such curve, though single readings can be large or run the other way.

The term AC50 denotes the concentration at which the activity in the assay is half-maximal.
% is scaled to controls: 0 for no effect and ±100 for the full control effect.

Cytochrome P450 2C9 (Homo sapiens), sequence (P11712 whole entry, looked up): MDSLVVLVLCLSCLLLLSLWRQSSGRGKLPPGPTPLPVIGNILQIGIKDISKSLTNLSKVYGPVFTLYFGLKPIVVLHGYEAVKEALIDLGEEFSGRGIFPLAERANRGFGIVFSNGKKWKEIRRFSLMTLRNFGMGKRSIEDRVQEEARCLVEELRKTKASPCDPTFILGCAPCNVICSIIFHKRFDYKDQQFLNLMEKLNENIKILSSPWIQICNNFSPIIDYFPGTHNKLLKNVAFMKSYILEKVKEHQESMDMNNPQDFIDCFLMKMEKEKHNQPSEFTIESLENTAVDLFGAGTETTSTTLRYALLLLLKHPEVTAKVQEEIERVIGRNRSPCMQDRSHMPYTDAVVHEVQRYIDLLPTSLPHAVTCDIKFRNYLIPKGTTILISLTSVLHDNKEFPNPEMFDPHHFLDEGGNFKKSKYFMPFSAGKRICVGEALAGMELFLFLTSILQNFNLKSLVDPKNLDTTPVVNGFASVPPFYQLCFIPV

The test addresses Cytochrome P450 2C9 (Homo sapiens) (UniProt P11712). The test is described as follows: Cytochrome panel assay with activity outcomes. As to conditions: recombinant CYP, pro-luciferin dealkylation, luminescence, p450-cyp2c9; series mostly up to 57.1 µM.
On to `O=C1[C@H]2[C@H]3[C@H](O)[C@H](O)C/C(=N/OC[C@@H](O)COCc4ccco4)[C@H]3CC[C@@H]2C(=O)N1C1CCCCC1`, for which the activity, negative = inhibition was 23.1% [at 11.4 µM].

`COc1ccc2c(OC)c3ccoc3nc2c1OC`: the activity, negative = inhibition is 19.1% [at 25.6 µM].

On to `Cn1cccc1C(=O)N1CCC2(CCCN(Cc3ccccc3)C2)CC1`, for which the AC50 result was “inactive”.

For the compound `O=c1c(-c2cccc(F)c2)nc2cncnc2n1C1CC1`, the AC50 result was “inactive”.

On to `Cc1cccc(CNc2ncncc2-c2ccc(C(=O)N(C)C)cc2)c1`, for which the activity, negative = inhibition is 2.16% [at 2.29 µM].

Consider `c1ccc(-c2cccc(N3CC[C@@]4(CCCNC4)C3)c2)cc1`, for which the AC50 result is “inactive”.

Consider `CCCCCCCOC1(c2ccccc2)OC(=O)c2ccccc21` (stereo not drawn), for which the AC50 is 8.91 µM (active).

Take `COc1ncc2ncc(=O)n(Cc3ccc(F)cc3)c2n1`: the AC50 result is “inactive”.

Turning to `CC(C)(Sc1ccc(CCN(CCCCC2CCCCC2)C(=O)NC2CCCCC2)cc1)C(=O)O`, the AC50 result is “inactive”.

As to `O=C1NCC2(CCN(CCc3ccccc3)CC2)O1`, the AC50 result is “inactive”.

On to `CO/N=C(\C)CCN1CCCCc2nc(C)c(C)cc21`, for which the activity, negative = inhibition is 8.57% [at 11.4 µM].

Consider `CC(C)CN1CCCC2(CCN(S(=O)(=O)c3ccccc3)CC2)C1`, for which the AC50 result is “inactive”.

Take `COc1ccc(C(C(=O)NCc2ccccc2)N(Cc2cccs2)C(=O)c2cnccn2)cc1` (stereo not drawn): the half-maximal activity concentration (AC50) was 7.94 µM (active).

As to `CC(=O)Nc1ccc2c(c1)OCCOCCOc1cc(NC(C)=O)ccc1OCCOCCOCCO2`, the AC50 entry is “inactive”.

For `O=c1c(-c2cc(F)cc(F)c2)nc2cnc(N3CCNCC3)nc2n1C1CC1`, the concentration at half-maximal activity (AC50) is 0.158 µM (active).

Regarding `COc1ccc(-c2cc(C(=O)Nc3cnn(Cc4ccccc4C)c3)no2)cc1OC`, the AC50 entry is “inactive”.

For the compound `Cn1c(=O)c2[nH]c(CCCc3ccc([N+](=O)[O-])cc3)nc2n(C)c1=O`, the activity, negative = inhibition was 1.93% [at 11.4 µM].

With `N#CCCn1c(=O)c(-c2ccc(F)cc2)nc2cnc(N3CCOCC3)nc21`, the AC50 entry was “inactive”.

`COc1ccc(Oc2nccc(-c3ccc(F)cc3)c2C#N)cc1`: the AC50 result was “inactive”.

As to `COCCNc1ncnc2ccc(-c3ccc(N(C)C)cc3)cc12`, the activity, negative = inhibition is -3.32% [at 2.29 µM].

For the compound `Nc1nc(N)nc(CC(=O)O)n1`, the activity, negative = inhibition is -0.0515% [at 11.4 µM].

`O=S(=O)(c1ccccc1)N1CCC2(CC1)CN(Cc1nccs1)C2`: the AC50 result was “inactive”.

For `COC(=O)C1=C(C)NC(=O)NC1c1ccsc1` (stereo not drawn), the AC50 result was “inactive”.

For `O=[N+]([O-])c1cccc2c[nH]nc12`, the AC50 result is “inactive”.

As for `CC1(C)CC2(CC(c3cccs3)c3cc(Cl)c(O)cc3O2)NC(=S)N1` (stereo not drawn), the half-maximal activity concentration (AC50) was 1 µM (active).

In the case of `NC(=O)CCCC1=NS(=O)(=O)c2ccccc2N1`, the AC50 result is “inactive”.

Regarding `Nc1ccn([C@H]2O[C@H](CO)[C@@H]3[O][Sn]([c]4ccccc4)([c]4ccccc4)[O][C@H]32)c(=O)n1`, the activity, negative = inhibition was 24.8% [at 11.4 µM].

On to `COc1ccccc1-c1nc(NCc2cccnc2)c2ccccc2n1`, for which the activity, negative = inhibition is 5.64% [at 2.29 µM].

`CN1CCN([C@@H]2Cc3ccccc3Sc3ccc(Cl)cc32)CC1`: the AC50 result is “inactive”.

For the compound `Cc1ccc(-c2nn(-c3ccccc3)cc2/C=N/NS(=O)(=O)c2ccccc2)cc1`, the AC50 was 7.94 µM (active).

On to `CCCOc1ccc(C(=O)NNC(=S)NC(=O)c2cc(-c3ccccc3)nc3ccccc23)cc1`, for which the AC50 is 2.51 µM (active).

Turning to `Cc1noc(C)c1C(=O)OCC(=O)NC(c1ccccc1)c1ccccc1`, the AC50 is 11.2 µM (active).

`Cc1cc(C(=O)NNC(=S)NC(C)c2ccccc2)c2ccccc2n1` (stereo not drawn): the AC50 was 3.16 µM (active).

`O=C(O)[C@H](Cc1c[nH]c2ccccc12)N1C(=O)c2ccccc2C1=O`: the activity, negative = inhibition is 6.23% [at 11.4 µM].

Take `CCCC[C@@H]1C[C@H]1C(NC(=O)c1ccco1)c1ccccc1` (stereo partly drawn): the AC50 was 15.8 µM (active).

Regarding `Cc1ccc(NC(=O)NNC(=O)Cn2nc(-c3ccccc3)c(-c3ccccc3)c(C#N)c2=O)cc1`, the AC50 is 3.16 µM (active).

Turning to `COc1ccc(-c2nc3cnc(N4CCN(C)CC4)nc3n(C)c2=O)cc1`, the AC50 entry was “inactive”.

As to `O[C@@H]1[C@@H](OCc2ccccc2)OC[C@H](O)[C@@H]1O`, the activity, negative = inhibition is 0.912% [at 11.4 µM].

For the compound `Cc1sc(=NC(=O)c2ccco2)n(C)c1-c1ccc(F)cc1`, the AC50 is 8.91 µM (active).

Regarding `COC(=O)C/C=C\[C@@H](C)[C@@H](/C=N\O[C@@H](C)CN1CCCCc2nc(C)c(C)cc21)NS(=O)(=O)c1ccc(C)cc1`, the activity, negative = inhibition was -13.5% [at 11.4 µM].

`O=C(Cn1nc(C(F)F)cc1C(F)F)N/N=C/c1ccc2c(c1)OCO2`: the AC50 result is “inactive”.

Take `O=C(Cc1cccs1)N/N=C/C(Br)=C/c1ccccc1`: the AC50 is 2.82 µM (active).

As to `O=C(Cc1cccc2ccccc12)N/N=C/c1ccc(Sc2nc3ccccc3s2)o1`, the AC50 is 0.282 µM (active).

On to `CC1Cc2ccccc2N1C(=O)Cn1c(=O)cc(O)c2ccccc21` (stereo not drawn), for which the AC50 was 14.1 µM (active).

For the compound `Cc1ccc(-c2cc(C(F)F)n3ncc(C(=O)Nc4c(C)nn(Cc5c(Cl)cccc5Cl)c4C)c3n2)cc1`, the AC50 was 1 µM (active).

Turning to `COc1ccc(-c2oc3ccccc3c(=O)c2OC(=O)c2ccc(C)cc2)cc1`, the AC50 is 1.26 µM (active).

For `CCCCOC(=O)C1=C(C)Nc2ncnn2C1c1cc(OC)ccc1OC` (stereo not drawn), the AC50 is 7.94 µM (active).

As to `CC(=O)Nc1ccc(-c2nnc(SCC(=O)c3ccc4c(c3)Cc3ccccc3-4)n2C)cc1`, the AC50 is 12.6 µM (active).

For `CCc1ccccc1OC[C@@H](O)CN[C@H]1CCCc2ccccc21`, the AC50 entry was “inactive”.

As to `Cc1ccccc1/C=C1\OC(=O)c2ccccc21`, the AC50 entry is “inactive”.

Turning to `CC(C)[C@@H](OCc1ccccc1)[C@H](C)/C=N\OC[C@@H](O)[C@@H]1O[C@@H]2OC(C)(C)O[C@@H]2[C@H]1O`, the activity, negative = inhibition is -22.1% [at 11.4 µM].

`COCC(=O)N1CCC2(CC1)CCN(C(=O)Nc1ccc(OC)cc1)CC2`: the AC50 result was “inactive”.

As for `COc1ccc(NC(=S)Nc2ccccc2)cc1`, the activity, negative = inhibition was -15.3% [at 11.4 µM].

`C[C@@]1(C(=O)O)NCCc2cc(O)c(O)cc21`: the AC50 entry was “inactive”.

Consider `COC(=O)c1sccc1NC(=O)CSc1cc(Cl)ccc1Cl`, for which the AC50 is 7.08 µM (active).

For the compound `C=C[C@@]1(C)CC(=O)[C@@]2(O)[C@@]3(C)[C@H](O)CCC(C)(C)[C@@H]3[C@H](O)[C@H](OC(C)=O)[C@]2(C)O1`, the AC50 result is “inactive”.

Consider `COc1ccccc1-c1nc(N(C)C)c2ccccc2n1`, for which the activity, negative = inhibition is -2.29% [at 2.29 µM].

As to `O=C(O)[C@@H](O)[C@@H](O)[C@H](O)[C@H](O)CO`, the activity, negative = inhibition is 0.915% [at 11.4 µM].

Regarding `Cc1c2c(nc3c(C(=O)NC4CCCC4)cnn13)CCCC2`, the AC50 entry was “inactive”.

Turning to `O=C(CC(c1ccccc1)c1ccccc1)Nc1ccc2c(c1)OCCO2`, the AC50 was 4.47 µM (active).

For `CCN(C(=O)CSc1nc2cc(C(=O)OC)ccc2c(=O)n1Cc1ccco1)c1cccc(C)c1`, the AC50 is 0.2 µM (active).

Regarding `NC(=O)N[C@H]1NC(=O)NC1=O`, the AC50 result was “inactive”.

Take `CO[C@@H]1COC(=O)C/C=C\[C@@H](C)[C@@H]2C=C[C@H](O)[C@@H](COC(=O)CCC[C@H]1C)O2`: the activity, negative = inhibition is -8.54% [at 11.4 µM].

With `O=C(Nc1cccnc1)c1ccc(COc2cc(Cl)ccc2Cl)o1`, the AC50 is 14.1 µM (active).

Consider `CCCN(C/C=C\I)[C@@H]1CCc2cccc(O)c2C1`, for which the AC50 result is “inactive”.

On to `Cc1noc(C)c1-c1ccc2ncnc(N(C)Cc3ccco3)c2c1`, for which the activity, negative = inhibition is -29% [at 2.29 µM].

As to `Cc1cccc(C)c1-n1c(SCC(=O)NCc2ccco2)nc2ccccc2c1=O`, the AC50 is 14.1 µM (active).

As for `COc1ccc2[nH]cc(CCNc3ncncc3-c3cccnc3)c2c1`, the activity, negative = inhibition was 0.571% [at 2.29 µM].

With `CC(C)NC[C@H](O)c1ccc2ccccc2c1`, the AC50 result was “inactive”.

`COc1ccc2c(c1)CCC1C2CC[C@]2(C)[C@H](NCCCCCCN3C(=O)C=CC3=O)CC[C@@H]12` (stereo partly drawn): the AC50 result is “inactive”.

With `c1csc(CNCCCN2CCOCC2)c1`, the AC50 entry is “inactive”.

On to `COC(=O)[C@@H]1O[C@@H](c2c(OC)c(OC)c(C)c(OC)c2OC)[C@H](C)[C@@H](O)[C@@H]1C`, for which the activity, negative = inhibition was 14.6% [at 11.4 µM].

For `c1ccc(Nc2ncnc3ccc(-c4ccoc4)cc23)cc1`, the activity, negative = inhibition was 1.19% [at 2.29 µM].

In the case of `COc1ccc2[nH]cc(CCNc3ncnc4ccc(-c5ccccc5OC)cc34)c2c1`, the AC50 is 0.251 µM (active).

In the case of `CC1=NN(C(=O)c2ccncc2)C(=O)[C@@H]1N=Nc1ccc2ccccc2c1`, the activity, negative = inhibition is -11.2% [at 11.4 µM].

Regarding `Cn1c(=O)n2n(c1=O)[C@H]1[C@H](O)[C@H]3O[C@@H]3/C(=N/OC[C@@H](O)COCc3ccco3)[C@@H]1CC2`, the activity, negative = inhibition is -4.5% [at 11.4 µM].

On to `CCn1c(COc2ccccc2)nnc1SCC(=O)c1cccc([N+](=O)[O-])c1`, for which the AC50 was 22.4 µM (active).

As for `COc1cccc(Cn2c(=O)c(-c3ccccc3)nc3cnc(N4CCN(C)CC4)nc32)c1`, the AC50 result is “inactive”.

Consider `COc1cccc(NC(=O)CSc2nnc(CN3CCOCC3)n2C)c1`, for which the AC50 result was “inactive”.

Turning to `CC12CCC(C(=O)O)(C/C1=N\O)C2(C)C` (stereo not drawn), the AC50 entry is “inactive”.

As to `CCC1(c2ccccc2)C(=O)NCNC1=O`, the AC50 entry was “inactive”.

On to `O=C(NC1CCCCCC1)c1cccs1`, for which the AC50 entry was “inactive”.

With `O=C1C[C@@H](O)[C@@H](O)[C@H]2[C@@H]3C(=O)N(C[C@@H]4CCCO4)C(=O)[C@@H]3CC[C@H]12`, the activity, negative = inhibition was 21.7% [at 11.4 µM] and 13.9% [at 11.4 µM].

As to `CN(C)c1ccc(N=Nc2cccc3ccoc23)cc1`, the activity, negative = inhibition was 18.2% [at 11.4 µM].

Take `CCS(=O)(=O)N1CCC(C(=O)NCCCN2CCCC2)CC1`: the AC50 entry was “inactive”.

Turning to `Cc1ccc(C(=O)COC(=O)CNC(=O)Cc2ccccc2)cc1[N+](=O)[O-]`, the AC50 is 14.1 µM (active).

On to `CCn1c(=O)c2c(O)cc(=O)oc2c2ccccc21`, for which the AC50 result was “inactive”.

As for `Cn1c(OCc2ccc3c(c2)OCO3)nc2c1c(=O)n(Cc1ccc(Cl)c(Cl)c1)c(=O)n2C`, the AC50 is 2.51 µM (active).

Take `CCCCCCCCCn1cc(C(C)=O)c(=O)[nH]c1=O`: the AC50 result was “inactive”.

`CCOC(=O)COc1c(OC)cc(Cl)cc1C1Nc2ccccc2C(=O)N1c1ccc(F)cc1` (stereo not drawn): the AC50 was 0.282 µM (active).

Consider `O=C(c1cc(C(F)(F)F)cc(C(F)(F)F)c1)N1CCC[C@@]2(CCN(c3ccncc3)C2)C1`, for which the AC50 entry was “inactive”.

As for `Cc1cc(C(=O)OC2CCOC2=O)c2ccccc2n1` (stereo not drawn), the AC50 result was “inactive”.

Turning to `COc1cccc(Nc2ncc3nc(-c4ccc(F)cc4)c(=O)n(C)c3n2)c1`, the AC50 result was “inactive”.

For the origin of these results see PubChem BioAssay AID1851 (National Center for Advancing Translational Sciences (NCATS), 2009).
